ELG1 repair inh – blocks ELG1-dependent DNA repair in HEK293T cells. 330,000 tested, 2.3% active. HEK293T ELG1-luciferase reporter, luminescence, 16 h; DNA damage induced by 5-fluorouridine. Potency, µM (series often up to 46.1 µM), most hits filed as inhibitors; further: nearly all actives have a fitted effect of over 55% in size
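In this reporter screen, reduction of luminescence relative to DMSO vehicle indicated activity. Compounds and 5-fluorouridine were added together to 2,000 cells per well, incubated for 16 hr at 37 °C, then developed with ONE-Glo.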
KB-3-1 cytotox – KB-3-1 parental cell cytotoxicity; 400,000 tested, 1.4% active; Potency, µM (highest dose often 46.1 µM), hits mostly cytotoxic; AID 1347075; KB-3-1 viability, CellTiter-Glo ATP luminescence, 72 h; further: nearly all actives have a fitted effect of over 60% in size
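Using CellTiter-Glo luminescence, growth of non-resistant KB-3-1 adenocarcinoma cells is assessed 72 h after pin-tool compound addition at 37 °C. Normalized responses across the concentration series yield fitted curves.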
KB-V1 MDR tox – kills drug-selected multidrug resistant KB-V1 cells; KB-V1 MDR cells viability, CellTiter-Glo, 72 h; Potency, µM (top dose mostly 46.1 µM), actives largely listed as cytotoxic; 400,000 tested, 3.4% active; AID 1347076; further: nearly all actives have a fitted effect of over 60% in size
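Potencies derive from concentration-effect curves fitted to normalized luminescence (CellTiter-Glo) of KB-V1 cells treated for 72 h at 37 degrees C in phenol-red-free DMEM containing 10% FBS.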
MCF10A rerep – inducers of DNA re-replication in MCF 10A breast cells; Potency, µM (doses to about 46.1 µM), hits mostly activators; MCF 10A DNA re-replication, Hoechst nuclear intensity, 48 h; 350,000 tested, 2.9% active; further: nearly all actives have a fitted effect of over 50% in size
SW480 rereplic – DNA re-replication induction in SW480 cells | SW480 DNA re-replication, Hoechst DNA content imaging, 48 h | Potency, µM (top dose mostly 46.1 µM), most hits filed as activators | 340,000 tested, 1.8% active; further: nearly all actives have a fitted effect of over 55% in size
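Cells (250 per well) received 23 nL compound or DMSO by pin tool and were kept 48 hr at 37 C, 5% CO2. Nuclei were then stained with Hoechst for 40 min and scanned for DNA content.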
A number is an active result; ! = a repeat was not active; [ ] = remark or other dose. In the library only some 8.1% were active in any assay of this set; here they are far more common. The call rests on the fitted dose curve; in most records, active means well fitted curve in the direction sought with a large enough effect; inconclusive means small, poorly fitted or top-dose-only effect, or another doubt; inactive means no such curve, though single readings can be large; an effect the other way counts as inactive or inconclusive.

`CCOc1ccccc1CNS(=O)(=O)c1ccc(-c2cnc(C3CC3)o2)cc1` gave ELG1 repair inh inactive, KB-3-1 cytotox 1.2µM, KB-V1 MDR tox 1.5µM!, MCF10A rerep 1.3µM and SW480 rereplic inconclusive.
Screening S=C(NCC1CCCO1)N1CCN(c2ccccc2)CC1 (centres undefined) returned ELG1 repair inh inconclusive, KB-3-1 cytotox inactive, KB-V1 MDR tox inactive, MCF10A rerep inactive and SW480 rereplic inactive.
`CCn1c(SCC(=O)Nc2cccc(NC(=O)c3cccs3)c2)nnc1-c1ccncc1` gave ELG1 repair inh 18.4µM, KB-3-1 cytotox inactive, KB-V1 MDR tox inactive, MCF10A rerep inactive and SW480 rereplic inactive.
`CC(C)OCCCNc1ncc2c(n1)CC(c1cccs1)CC2=O` (centres undefined) gave ELG1 repair inh inactive, KB-3-1 cytotox inactive, KB-V1 MDR tox inactive, MCF10A rerep inactive and SW480 rereplic inactive.
For COc1ccc(OC)c(Nc2nc(-c3ccncc3)nc3ccccc23)c1 the results were ELG1 repair inh inconclusive, KB-3-1 cytotox inactive, KB-V1 MDR tox inconclusive, MCF10A rerep inconclusive and SW480 rereplic inconclusive.
`CCn1ncc(/C=C/C(=O)NCc2cnn(C)c2C)c1C` gave ELG1 repair inh inactive, KB-3-1 cytotox inactive, KB-V1 MDR tox inactive, MCF10A rerep inactive and SW480 rereplic inactive.
`CCc1c(C)nc2ncnn2c1N1CCC(C(=O)Nc2ccccc2)CC1` gave ELG1 repair inh 20.6µM, KB-3-1 cytotox inactive, KB-V1 MDR tox inconclusive, MCF10A rerep inactive and SW480 rereplic inactive.
O=S(=O)(Nc1nc(-c2sccc2Cl)cs1)c1cc(Cl)ccc1Cl was read as ELG1 repair inh inactive, KB-3-1 cytotox inactive, KB-V1 MDR tox inactive, MCF10A rerep 8.2µM and SW480 rereplic inactive.
Screening COc1cccc(NC(=O)CSc2nc3ccccc3c(=O)n2C)c1 returned ELG1 repair inh 9.2µM, KB-3-1 cytotox inactive, KB-V1 MDR tox inconclusive, MCF10A rerep inactive and SW480 rereplic inactive.
`CC1(C)COC(c2ccc(F)c([N+](=O)[O-])c2)=N1` gave ELG1 repair inh inconclusive, KB-3-1 cytotox inconclusive, KB-V1 MDR tox inconclusive, MCF10A rerep 23µM and SW480 rereplic inconclusive.
For Cc1cccc(N2CCN(C(=O)CCCn3c(=O)c4cccn4c4cccnc43)CC2)c1C the results were ELG1 repair inh 16µM, KB-3-1 cytotox inactive, KB-V1 MDR tox inconclusive, MCF10A rerep inconclusive and SW480 rereplic inactive.
For CCN1CCN(c2sc(S(=O)(=O)CC)nc2S(=O)(=O)c2ccc(Cl)cc2)CC1 the results were KB-3-1 cytotox inactive and KB-V1 MDR tox inconclusive.
Screening O=c1[nH]c(C2CCN(S(=O)(=O)Cc3ccccc3)CC2)nc2c1nnn2Cc1cccc(Cl)c1 returned ELG1 repair inh inactive, KB-3-1 cytotox inactive, KB-V1 MDR tox inactive, MCF10A rerep inconclusive and SW480 rereplic inconclusive.
For COc1ccc(CCNC(=O)CCCOc2cccc(C)c2C)cc1OC the results were ELG1 repair inh inconclusive, KB-3-1 cytotox inactive, KB-V1 MDR tox inconclusive, MCF10A rerep inactive and SW480 rereplic inconclusive.
Screening Nc1nonc1-n1nnc(C(=O)N/N=C/c2ccc(OCc3cccc(Cl)c3)cc2)c1CN1CCCCC1 returned ELG1 repair inh inactive, KB-3-1 cytotox inactive, KB-V1 MDR tox inactive, MCF10A rerep inactive and SW480 rereplic inactive.
For O=C(C[C@H]1C/C=C\C[C@H](NC(=O)OCC2c3ccccc3-c3ccccc32)C(=O)OC[C@H]2CCCN2C1=O)NCCO the results were ELG1 repair inh inactive, KB-3-1 cytotox inactive, KB-V1 MDR tox inactive, MCF10A rerep inactive and SW480 rereplic inactive.
Screening O=C(Cc1cccc2ccccc12)N/N=C/c1ccc2cccc(O)c2n1 returned ELG1 repair inh inactive, KB-3-1 cytotox inactive, KB-V1 MDR tox inconclusive, MCF10A rerep inconclusive and SW480 rereplic inactive.
CCOCCOC(=O)c1[nH]c2c(c1C)C(=O)CC(c1ccc(OC)c(OC)c1)C2 (centres undefined) was read as ELG1 repair inh inconclusive, KB-3-1 cytotox inactive, KB-V1 MDR tox inconclusive, MCF10A rerep inactive and SW480 rereplic inactive.
`Cc1nc(N2CCC(C)CC2)c2oc3ccccc3c2n1` gave ELG1 repair inh 20.6µM, KB-3-1 cytotox inconclusive, KB-V1 MDR tox 20.6µM, MCF10A rerep inconclusive and SW480 rereplic inactive[9.22 µM].
Screening CCn1cnc2cc(NC(=O)COc3ccc(C)cc3)ccc21 returned KB-3-1 cytotox inactive, KB-V1 MDR tox inconclusive, MCF10A rerep inactive and SW480 rereplic inactive.
`Cc1cccc(OCCn2c(-c3ccco3)nc3ccccc32)c1` gave ELG1 repair inh inconclusive, KB-3-1 cytotox inactive, KB-V1 MDR tox inactive, MCF10A rerep inactive[0.0737 µM] and SW480 rereplic 6.5µM.
For CCNC(=O)CCCOc1ccc(Cl)cc1Cl the results were ELG1 repair inh inconclusive, KB-3-1 cytotox inactive, KB-V1 MDR tox inactive, MCF10A rerep inactive and SW480 rereplic inactive.
`CC1CCCCC1NC(=O)CCCN1C(=O)c2ccccc2C1=O` (centres undefined) gave ELG1 repair inh inactive, KB-3-1 cytotox inconclusive, KB-V1 MDR tox inactive, MCF10A rerep inactive and SW480 rereplic inactive.
`Cc1ccc(NS(=O)(=O)c2ccc3c(c2)C(C(C)C)C(=O)N3)cc1C` (centres undefined) gave KB-3-1 cytotox inactive and KB-V1 MDR tox inactive.
COc1ccccc1N1CCN(C(=O)c2cc(-c3ccc4c(c3)OCO4)on2)CC1 was read as ELG1 repair inh inactive, KB-3-1 cytotox inactive, KB-V1 MDR tox 16µM, MCF10A rerep inactive and SW480 rereplic inactive.
For CCCCCCCC(=O)Nc1cc(C(=O)NCc2ccc(C)cc2)ccc1N1CCC2(CC1)CC(c1cccc(Br)c1)=NO2 the results were ELG1 repair inh inactive, KB-3-1 cytotox inactive, KB-V1 MDR tox inactive, MCF10A rerep inactive and SW480 rereplic inactive.
For O=C(c1ccco1)N1CCN(C(=O)c2cccs2)CC1 the results were ELG1 repair inh inactive, KB-3-1 cytotox inactive, KB-V1 MDR tox inactive, MCF10A rerep 1.8µM and SW480 rereplic 6.5µM.
Screening Cc1nc(NCc2ccco2)[nH]c(=O)c1CCC(C)C returned ELG1 repair inh inactive, KB-3-1 cytotox inactive, KB-V1 MDR tox inactive, MCF10A rerep inactive and SW480 rereplic inactive.
Screening CSc1ccccc1C(=O)NCCSC(C)(C)C returned ELG1 repair inh inconclusive, KB-3-1 cytotox inactive, KB-V1 MDR tox inactive, MCF10A rerep inactive and SW480 rereplic inactive.
COc1ccc(CCNC(=O)c2cc3c(=O)n4ccccc4nc3n(CCN3CCOCC3)c2=N)cc1 was read as ELG1 repair inh inconclusive, KB-3-1 cytotox inactive, KB-V1 MDR tox inactive, MCF10A rerep 20.6µM and SW480 rereplic 23.1µM.
COc1ccc(S(=O)(=O)Nc2cccc(N(C)S(C)(=O)=O)c2)cc1Br was read as ELG1 repair inh inconclusive, KB-3-1 cytotox inactive, KB-V1 MDR tox 15µM, MCF10A rerep inactive and SW480 rereplic inactive.
`CCc1ccc(N2C(=O)CSC23C(=O)N(Cc2ccc(C)cc2)c2ccccc23)cc1` (centres undefined) gave KB-3-1 cytotox inconclusive and KB-V1 MDR tox 12µM.
Screening FC(F)(F)c1ccnc(Sc2n[nH]c(C(F)(F)F)n2)c1 returned ELG1 repair inh inactive, KB-3-1 cytotox inactive, KB-V1 MDR tox inactive, MCF10A rerep inactive and SW480 rereplic inactive.
`COc1ccc(/C=c2\s/c(=C/C(=O)c3ccc(C)cc3)[nH]c2=O)cc1OC` gave ELG1 repair inh inconclusive, KB-3-1 cytotox inactive, KB-V1 MDR tox inactive, MCF10A rerep 13µM and SW480 rereplic inactive.

Screening data (PubChem BioAssay)
